In PubChem BioAssay AID1566 (Sanford-Burnham Center for Chemical Genomics, 2009) one finds inhibition data, which are given here for 94 molecules.

Out of some 290,000 compounds screened, about 1,800 (0.62%) were called active. Cut-off read from the data, not from the text of the source: active = inhibition above about 50%; inactive = the rest. For the sample, actives were picked, then their nearest neighbours and some compounds at random.

A short description of the assay: inhibition of NOD2-driven NF-kB reporter – cell-based, luminescence, uHTS, HEK293 (AID 1566). Conditions: HEK293 NOD2/NF-kB luciferase reporter, at 4 µM, stronger effect = higher value.
In the case of `Cc1cc(Cl)c(S(=O)(=O)N2CCCC2)cc1OCC(=O)NC1CCCCC1`, the inhibition is 32.3% (inactive). As to `CC1(CC(=O)N/N=C/c2ccc(-c3ccc(C(=O)O)cc3)o2)OCCO1`, the inhibition is 17.9% (inactive).

Take `COc1ccc(Oc2nc3c(c(=O)n(C)c(=O)n3C)n2C)cc1`: the inhibition is 26.2% (inactive).

Regarding `CC(=O)Nc1nc(C)c(C(C)=O)s1`, the inhibition was -12.2% (inactive). Take `CC(=O)O/N=C/c1c(Cl)n(C)c2ccccc12`: the inhibition was -6.2% (inactive). Consider `O=C(NCC1OCCc2ccccc21)c1ccc(NC(=O)c2cccc(Br)c2)cc1` (centres undefined), for which the inhibition is 2.8% (inactive). For `Cc1ccc(-n2c(C)cc(C3=NNC(=NC4CC4)SC3)c2C)cc1C`, the inhibition was -57.3% (inactive). In the case of `Cc1ccc(C(=O)OCc2cc3ccccc3[nH]c2=O)cc1`, the inhibition was 3.6% (inactive).

Take `O=C(N/N=C/c1cccc(O)c1)c1ccc(COc2ccc3c(c2)CCC3)o1`: the inhibition is -30.7% (inactive).

As for `COc1ccc(N=Cc2cc(Cc3ccccc3Cl)cc([N+](=O)[O-])c2O)cc1OC`, the inhibition is -10.2% (inactive).

As to `COc1ccc(-c2noc(CCCC(=O)O)n2)cc1`, the inhibition was 57.7% (active). Take `O=C(Nc1ccccc1)c1c(F)cccc1F`: the inhibition was -8% (inactive). For the molecule `CCOC(=O)N1CCN(C(=O)c2ccc(Cn3c(=S)[nH]c4cc(C(=O)OC)ccc4c3=O)cc2)CC1`, the inhibition is 24.9% (inactive). With `O=C(CCS(=O)(=O)c1ccc2c(c1)NC(=O)CS2)NCc1cccs1`, the inhibition was 0.9% (inactive). To `CCc1ccccc1NC(=O)CN(C)C(=O)CN1C(=O)NC2(CCCCCC2)C1=O` belongs 9.4% (inactive); to `COc1ccc(-n2c3c(cc(C(=O)NCc4ccco4)c2=O)C(=O)CC(C)(C)C3)cc1`, 10.7% (inactive); to `CC1CCCCN1C(=O)c1ccc(C(=O)N2CCCCC2C)cc1` (centres undefined), 5% (inactive). On to `Cc1cc(C)cc(-n2ncc3c2CCCC3NC(=O)C2(C(N)=O)CC2)c1` (centres undefined), for which the inhibition is 7.2% (inactive). Then `Cc1nc2scc(C)n2c(=O)c1S(=O)(=O)NC(C)c1ccccc1` (centres undefined), with 20.2% (inactive); and `O=C(Nc1nc(-c2ccccc2)cs1)c1ccc(N2CCOCC2)c([N+](=O)[O-])c1`, with 68.1% (active). For `COc1ccc(CNc2ncnc3c2[nH]c2ccccc23)cc1`, the inhibition was 23.3% (inactive). Take `Cc1ccc(N=C2C(=O)Nc3ccccc32)cc1`: the inhibition is 4% (inactive). To `COc1cccc(-c2nc3c(c(SCC(=O)N4CCOCC4)n2)Cc2c(CO)cnc(C)c2O3)c1` belongs 52.5% (active). As to `CCc1nnc(NC(=O)CCC(=O)N2CCN(Cc3ccc(Cl)cc3)CC2)s1`, the inhibition was 5.9% (inactive). Then `Cc1ccc(Sc2ccc(NC(=O)CCl)cc2)cc1C`, with 0.9% (inactive).

For `Cc1ccc(/C=C/C(=O)Nn2cnnc2)cc1`, the inhibition was 5% (inactive). In the case of `O=C(NC1=NCCS1)C1COc2ccccc2O1` (centres undefined), the inhibition was 63.1% (active). As to `CC(C)C(NC(=O)C(NC(=O)C1O[C@@H]2OC(C)(C)O[C@@H]2[C@H]2OC(C)(C)O[C@@H]12)C(C)C)C(=O)O` (some centres undefined), the inhibition is 20% (inactive). Take `CCOC(=O)N1CCN(Cc2cc(Cl)c3cccnc3c2O)CC1`: the inhibition is 11.2% (inactive). To `COC(=O)c1nc2nc(-c3cccs3)cc(C(F)(F)F)n2n1` belongs 9.2% (inactive); to `CSc1ncccc1C(=O)OCC(=O)c1cc(C)n(CC2CCCO2)c1C` (centres undefined), 5.9% (inactive). On to `CN(Cc1nc(Cc2ccccc2F)no1)Cc1cccc2ncccc12`, for which the inhibition was 19.2% (inactive). As to `CCOCC(=O)Nc1cccc(Br)c1`, the inhibition was -5.5% (inactive). To `Cc1cccc(NS(=O)(=O)c2ccc(C(=O)NCCCN3CCOCC3)cc2)c1C` belongs 14.9% (inactive); to `CCCc1nnc(NC(=O)CCC(=O)N2CCN(Cc3ccc(F)cc3)CC2)s1`, -3.9% (inactive); to `CCOC(=O)N/N=C/c1c(C)nn(-c2ccccc2Cl)c1Cl`, -45.5% (inactive).

Turning to `CCCn1c(=O)c(C(=O)Nc2cnccn2)c(O)c2ccccc21`, the inhibition is -10.4% (inactive).

Regarding `CC(C)C(O)(c1ccccc1)C(CN1CCOCC1)c1ccccc1` (centres undefined), the inhibition was 56.7% (active). Regarding `C#Cc1ccc([C@@H]2C=C(C(=O)Nc3ccccc3)O[C@H](OCC)[C@H]2CCCO)cc1`, the inhibition is 11.4% (inactive). To `CCOc1ccccc1-n1c(SCC(=O)N2CCOCC2)nc2ccccc2c1=O` belongs 24.9% (inactive); to `COc1ccc(CC(=O)Nc2ccc3c(c2)CCC3)cc1OC`, 53.3% (active). To `OC1(c2cccnc2)CCN(Cc2nnnn2C2CCCCC2)CC1` belongs 19.2% (inactive); to `NC(=O)C1CCN(C(=O)C2CCC(=O)N(C3CCCCCC3)C2)CC1` (centres undefined), -3.9% (inactive); to `O=C(N/N=C/c1ccc([N+](=O)[O-])o1)c1cc2c(ccc3ccccc32)o1`, 12.1% (inactive). Take `Cn1c(=O)c2c(-c3ccc(OC(F)F)cc3)cc(-c3ccccc3)nc2n(C)c1=O`: the inhibition is -4.7% (inactive). As to `CCOC(=O)C1CCN(c2ncnc3c2cnn3-c2ccc(OC)cc2)CC1`, the inhibition was 23.8% (inactive).

As for `Cc1ccc(OCC(=O)O/N=C(\N)c2ccncc2)cc1C`, the inhibition is -6.1% (inactive). On to `O=C(NCCCNc1ccnc2cc(Cl)ccc12)c1ccccc1F`, for which the inhibition was 28.3% (inactive). In the case of `c1ccc(-n2ncc3c(N4CCCCC4)ncnc32)cc1`, the inhibition is -32.5% (inactive). Take `Cc1cc(C(=O)COc2cccnc2[N+](=O)[O-])c(C)n1-c1ccccc1`: the inhibition was 20.6% (inactive).

As for `N[C@@H](CO)c1nnc([C@H](CC(=O)O)NC(=O)C2CCNCC2)o1`, the inhibition was -3.6% (inactive).

`CCOC(=O)c1sc2ccccc2c1OC(=O)c1ccccc1OC`: the inhibition is 22.4% (inactive). As for `O=C(Oc1cccc2cccnc12)c1cccc([N+](=O)[O-])c1`, the inhibition is 11.2% (inactive). Then `S=C(NCc1cccnc1)Nc1cccc2ccccc12`, with -6.2% (inactive). For `C=CCn1c(SCc2ccc(Cl)cc2)nc2cc(C(=O)N3CCC(C(N)=O)CC3)ccc2c1=O`, the inhibition is 1.8% (inactive). To `CCCCNC1=CC(=O)C(=O)c2ccccc21` belongs -26.1% (inactive); to `O=C(CSc1nc2ccccc2[nH]1)NCc1ccccc1`, -35% (inactive); to `FC(F)(F)c1ccc(N2CCN(c3cc(-c4ccccc4)nc4ncnn34)CC2)nc1`, 52% (active). Regarding `N#CC(=C=[N-])c1nc2ccccc2nc1-[n+]1cccc(NC(=O)c2cccs2)c1`, the inhibition was 10% (inactive).

On to `COc1cccc(/C=N/Nc2ccc([N+](=O)[O-])cc2)c1O`, for which the inhibition is -64% (inactive). On to `CC(C)=CCOc1ccc2c(C)c(CC(=O)N3C[C@H]4C[C@@H](C3)c3cccc(=O)n3C4)c(=O)oc2c1C`, for which the inhibition was 15.8% (inactive).

With `Cc1cc(Br)c(S(=O)(=O)NCc2ccncc2)cc1C`, the inhibition was 48.6% (inactive). On to `Oc1ccc2ccccc2c1/C=N/c1nccs1`, for which the inhibition is -2.7% (inactive). In the case of `O=C(COc1ccc2c3c(c(=O)oc2c1)CCCC3)N[C@@H](Cc1ccccc1)C(=O)O`, the inhibition was 9.1% (inactive). With `CCN(CC)C(=O)C1CCN(S(=O)(=O)c2ccc3c(c2)CCCN3C(=O)C2CCC2)CC1`, the inhibition is 23.6% (inactive). `CCOc1ccccc1/C=N/Nc1ccccc1[N+](=O)[O-]`: the inhibition is -58% (inactive). On to `C=CCn1c(C)cc(C2=NNC(=NC(C)(C)C)SC2)c1C`, for which the inhibition is 63.3% (active). Then `CCN(CC)c1ccc(S(=O)(=O)N2CCOCC2)cc1NC(=O)CN1CCN(Cc2ccccc2)CC1`, with -7.9% (inactive).

In the case of `O=C1NN=C(c2ccccc2)CC1c1c[nH]c2ccccc12` (centres undefined), the inhibition was -14% (inactive).

With `CC(C)(C)OC(=O)C(C)(C)O/N=C(\C(=O)O)c1csc(N)n1`, the inhibition is 12.5% (inactive). Consider `Nc1nonc1C(=O)N/N=C/c1ccc(Br)o1`, for which the inhibition was 4.7% (inactive). Take `Cc1nn(-c2ccccc2Cl)c(Cl)c1/C=N/Nc1cccc(C(=O)O)c1`: the inhibition is -183% (inactive).

For the molecule `Cc1nc2sc(C(c3ccc(Cl)cc3)N3CCN(C(=O)c4ccco4)CC3)c(O)n2n1` (centres undefined), the inhibition is 1.9% (inactive). For the molecule `COc1cc(CC(=O)NCC2CCCCC2)cc(OC)c1OC`, the inhibition was -1.9% (inactive). On to `CNC(=O)N(O)C1N(/N=C/c2cc(Br)ccc2O)C(=S)SC1(C)C` (centres undefined), for which the inhibition was 13.6% (inactive). On to `COc1ccc(C(=O)Nc2ccc(NC(=O)c3cnccn3)cn2)cc1`, for which the inhibition is -1.7% (inactive). Turning to `O=C(Nc1ccc(N2CCCCC2)cc1)c1ccccn1`, the inhibition is 69.8% (active). Turning to `COC(=O)c1ccc(NC(=O)c2cccc(N3C(=O)C4C5C=CC(C6CC56)C4C3=O)c2)cc1` (centres undefined), the inhibition was 58.5% (active). Take `Cc1ccc(COc2ccc(-c3nnco3)cc2)cc1`: the inhibition was -78.6% (inactive). Consider `O=C(CCCOc1ccc(Cl)cc1Cl)Nc1ccccn1`, for which the inhibition was -183% (inactive). Regarding `CCN(CC)c1ccc2cc(NC(=O)CCC(=O)O)c(=O)oc2c1`, the inhibition was 57.1% (active). As for `Cn1[nH]c(=O)c(Cl)c(Cl)c1=O`, the inhibition was 10.7% (inactive). Turning to `COC(=O)C1=C(C)N(CCc2ccc(OC)cc2)C(=O)C1`, the inhibition is -0.9% (inactive). To `COc1ccccc1N/N=C/c1c(CO)cnc(C)c1O` belongs -3.8% (inactive); to `COCCCn1c(SCC(=O)Nc2ccc(NC(C)=O)cc2)nc2sc3c(c2c1=O)CCC3`, 11.9% (inactive). Then `COc1cccc(CNC(=O)CCNC(=O)C2CCN(S(=O)(=O)c3ccc(F)cc3)CC2)c1`, with 9% (inactive); and `COc1cccc(OC)c1C(=O)Nc1ccc(N2CCN(C(=O)c3ccco3)CC2)cc1`, with 0.8% (inactive). On to `CNC(=O)CN(c1cc([N+](=O)[O-])ccc1OC)S(C)(=O)=O`, for which the inhibition is 12.6% (inactive). To `Cc1ccc2[nH]c3c(NCc4ccccc4)ncnc3c2c1` belongs 39.4% (inactive); to `O=C(O)c1c2c(nc3ccccc13)/C(=C/c1ccc(O)cc1)CCC2`, 11.1% (inactive); to `COC(=O)c1ncn(C2OC(COC(C)=O)C(OC(C)=O)C2OC(C)=O)n1` (centres undefined), 18.8% (inactive).

Turning to `COc1ccc(S(=O)(=O)N/N=C\c2ccc3c(c2)OCO3)cc1`, the inhibition is 29.5% (inactive). As for `O=c1[nH]c(SCc2ccccc2F)nc2ccccc12`, the inhibition is 8.9% (inactive). In the case of `Cc1ccc2nc(NC(=O)COC(=O)c3ccccn3)sc2c1`, the inhibition was -25.5% (inactive).
